Source: PubChem BioAssay (Tox21)
Results filed as inconclusive are left out. Values without a mark were called inactive. Unless noted, calls follow the shape of the dose curve; as a rule, active = well fitted curve in the direction sought with a large enough effect in the repeat runs; inconclusive = weak or mixed curves; inactive = no such curve, though single readings can be large; an effect the other way counts as inactive or inconclusive.

Experiment: qHTS assay to identify small molecule antagonists of the progesterone receptor (PR) signaling pathway - cell viability counter screen (AID 1346798); also: nearly all actives have a fitted effect of over 50% in size
Details: PR-UAS-bla HEK293T viability, CellTiter-Glo luminescence, 16 h; series mostly up to 92.4 µM; activity change, negative = cytotoxicity: at the top concentration
Procedure, shortened: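 Luminescence readout (CellTiter-Glo, 30 min, RT) of viability in PR-UAS-bla HEK293T cells exposed to compound and R5020 agonist for 16 hr at 37C, 5% CO2; run in the same wells as the beta-lactamase reporter read.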
% is scaled to controls: 0 for no effect and ±100 for the full control effect.

SMILES | activity change, negative = cytotoxicity
CCCSC(=O)Cl | 4.24%
Cc1cc(C)c(C(=O)P(=O)(C(=O)c2c(C)cc(C)cc2C)c2ccccc2)c(C)c1 | -3.39%
CCCCC(=O)Cl | -14.5%
O=c1oc2ccccc2c(O)c1C1CCCc2ccccc21 (stereo not given) | 7.27%
CCCCc1c(C)nc(NCC)[nH]c1=O | 12%
OC(Cn1cncn1)(c1ccc(F)cc1)c1ccccc1F (stereo not given) | -1.59%
CNCC(=O)c1ccc(O)c(O)c1 | 2.37% [at 42.5 µM]
CCN(Cc1ccc(Cl)nc1)/C(=C/[N+](=O)[O-])NC | 9.5% [at 42.5 µM]

Experiment: qHTS assay to identify small molecule agonists of the progesterone receptor (PR) signaling pathway - cell viability counter screen (AID 1346799; calls by dose curve; also: nearly all actives have a fitted effect of over 45% in size)
Details: PR-UAS-bla HEK293T viability, CellTiter-Glo luminescence, 16 h; series mostly up to 92.4 µM; activity change, negative = cytotoxicity: at the top concentration
Procedure, shortened: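 HEK293T PR-UAS-bla, 3,000 cells/well, 2% charcoal-stripped FBS; 6 h settle, compound 16 h at 37C/5% CO2; LiveBLAzer 2 h RT, then CellTiter-Glo 30 min RT, luminescence read.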

SMILES | activity change, negative = cytotoxicity
CN1CCC(O)(c2ccc(F)cc2)C(C(=O)c2ccc(F)cc2)C1 (stereo not given) | -7.6% [at 42.5 µM]
CC(=O)[C@H]1CC[C@H]2[C@@H]3CC[C@H]4C[C@H](O)CC[C@]4(C)[C@H]3C(=O)C[C@]12C | -26.4% [at 42.5 µM]
O=C(O)c1cccc(Cl)c1 | -8.43%
O=NN1CCN(N=O)CC1 | 0%
Nc1ccccc1Cl | 7.92%
CC1CCCCC1NC(=O)Nc1ccccc1 (stereo not given) | -1.4%
CC(C)NCC(O)c1ccc(N)c(C#N)c1 (stereo not given) | 0.949% [at 42.5 µM]
CCOP(=O)(OCC)OP(=O)(OCC)OCC | -5.11%
COC(=O)c1c(C(F)F)nc(C(F)(F)F)c(C2=NCCS2)c1CC(C)C | -27.2%
C[N+](C)=CCl | -5.11%
CC(=O)Nc1cc([As](=O)(O)O)ccc1O | -3.25% [at 42.5 µM]
CCOP(=S)(OCC)SCSP(=S)(OCC)OCC | 4.67%
C[C@]12CC[C@H]3[C@@H](CCC4=CC(=O)CC[C@@]43C)[C@@H]1CC[C@@H]2C(=O)O | 0% [at 42.5 µM]
CCC(=O)c1ccccc1 | -0.119%
C[C@@H]1CN(C2CCC(C#N)(c3ccc(F)cc3)CC2)CC[C@]1(C(=O)O)c1ccccc1 (stereo not given in full) | 0.959% [at 42.5 µM]
N#CCCC#N | -2.59%
CC(C)(C)OC(=O)c1ncn2c1[C@@H]1CCCN1C(=O)c1c(Br)cccc1-2 | 7.99% [at 42.5 µM]
CC(N)=S | 2.84%
CCCCOC(=O)c1ccccc1N | -14.7%
CCOC(=O)NC(=S)Nc1ccccc1NC(=S)NC(=O)OCC | -5.78%
ClCC(Cl)(Cl)Cl | 3.89%
O=C(Cc1ccccc1)OCc1ccccc1 | -16.1%
CCCSC(=O)Cl | 6.21%
Cc1cc(C)c(C(=O)P(=O)(C(=O)c2c(C)cc(C)cc2C)c2ccccc2)c(C)c1 | -12.6%
CCCCC(=O)Cl | -0.736%
CCCCc1c(C)nc(NCC)[nH]c1=O | 3.72%
OC(Cn1cncn1)(c1ccc(F)cc1)c1ccccc1F (stereo not given) | 8.69%
CNCC(=O)c1ccc(O)c(O)c1 | -6% [at 42.5 µM]
CCN(Cc1ccc(Cl)nc1)/C(=C/[N+](=O)[O-])NC | 0% [at 42.5 µM]

Experiment: qHTS assay to identify small molecule antagonists of the TGF-beta/Smad signaling pathway - cell viability counter screen (AID 1346824); also: nearly all actives have a fitted effect of over 50% in size
Details: SBE-bla HEK293T viability, CellTiter-Glo luminescence; series mostly up to 76.8 µM; viability change, negative = cytotoxic: at the top concentration
Procedure, shortened: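 SBE-bla HEK 293T cells were plated overnight at 37 C, then given compounds in DMSO plus TGF-beta1 (added as 0.25 ng/mL solution) for 5 hr. After the bla read, CellTiter-Glo was added to the same wells and luminescence read after 30 min at room temperature.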

SMILES | viability change, negative = cytotoxic
CCC(C)n1c(=O)[nH]c(C)c(Br)c1=O (stereo not given) | -26.3%
CN1CCC(O)(c2ccc(F)cc2)C(C(=O)c2ccc(F)cc2)C1 (stereo not given) | -16.4% [at 35.3 µM]
CC(=O)[C@H]1CC[C@H]2[C@@H]3CC[C@H]4C[C@H](O)CC[C@]4(C)[C@H]3C(=O)C[C@]12C | -0.847% [at 35.3 µM]
O=C(O)c1cccc(Cl)c1 | 2.11%
O=NN1CCN(N=O)CC1 | 4.7%
Nc1ccccc1Cl | 9.16%
CC1CCCCC1NC(=O)Nc1ccccc1 (stereo not given) | -8.57%
CC(C)NCC(O)c1ccc(N)c(C#N)c1 (stereo not given) | 12.6% [at 35.3 µM]
CCOP(=O)(OCC)OP(=O)(OCC)OCC | 3.35%
COC(=O)c1c(C(F)F)nc(C(F)(F)F)c(C2=NCCS2)c1CC(C)C | -9.46%
C[N+](C)=CCl | -4.44%
CC(=O)Nc1cc([As](=O)(O)O)ccc1O | 5.71% [at 35.3 µM]
CCOP(=S)(OCC)SCSP(=S)(OCC)OCC | 10.8%
C[C@]12CC[C@H]3[C@@H](CCC4=CC(=O)CC[C@@]43C)[C@@H]1CC[C@@H]2C(=O)O | 3.67% [at 35.3 µM]
CCC(=O)c1ccccc1 | 1.03%
C[C@@H]1CN(C2CCC(C#N)(c3ccc(F)cc3)CC2)CC[C@]1(C(=O)O)c1ccccc1 (stereo not given in full) | 3.53% [at 35.3 µM]
N#CCCC#N | 0.622%
CSc1ccc(C(=O)C(C)(C)N2CCOCC2)cc1 | -11.5%
c1ccc(N2CCNCC2)cc1 | 9.23% [at 35.3 µM]

SMILES | viability change, negative = cytotoxic
CC(C)(C)OC(=O)c1ncn2c1[C@@H]1CCCN1C(=O)c1c(Br)cccc1-2 | 8.56% [at 35.3 µM]
CC(N)=S | -8.02%
Clc1cccc(N2CCNCC2)c1 | -0.935% [at 35.3 µM]
CCCCOC(=O)c1ccccc1N | -5.04%
COc1cc(C[C@@H](C)N)c(OC)cc1C | 11.8%
CNC(=O)Oc1ccccc1C1OCCO1 | 14.1%
CCOC(=O)NC(=S)Nc1ccccc1NC(=S)NC(=O)OCC | 0.527%
ClCC(Cl)(Cl)Cl | 7.08%
O=C(Cc1ccccc1)OCc1ccccc1 | -9.16%
CCCSC(=O)Cl | 16.8%
Cc1cc(C)c(C(=O)P(=O)(C(=O)c2c(C)cc(C)cc2C)c2ccccc2)c(C)c1 | 0.527%
C#C[C@]1(O)C=C[C@H]2[C@@H]3CCC4=CC(=O)CC[C@@H]4[C@H]3CC[C@@]21CC | -9.18% [at 35.3 µM]
CCCCC(=O)Cl | -14.8%
O=c1oc2ccccc2c(O)c1C1CCCc2ccccc21 (stereo not given) | 12.3%
CCCCc1c(C)nc(NCC)[nH]c1=O | -1.66%
OC(Cn1cncn1)(c1ccc(F)cc1)c1ccccc1F (stereo not given) | 2.23%
CC(CC(C#N)(c1ccccc1)c1ccccc1)N(C)C (stereo not given) | -5.82%
CNCC(=O)c1ccc(O)c(O)c1 | 1.48% [at 35.3 µM]
CCN(Cc1ccc(Cl)nc1)/C(=C/[N+](=O)[O-])NC | -4.31% [at 35.3 µM]
